Among all 69,000 compounds or so, about 8,600 (12%) showed an effect of 50% or more. The sample holds strong results, similar compounds and a random draw of the others, so the mix is not that of the screen.

INHIBITION data for 53 molecules are collected here from ChEMBL document CHEMBL4513216, “Probing the Open Global Health Chemical Diversity Library for Multistage-Active Starting Points for Next-Generation Antimalarials” (ACS Infect Dis, 2020).

This assay concerns Plasmodium berghei. Briefly: Screen against P. berghei liver stage (PbLuc), transformed with Luciferase, at 10uM. The settings on record: tested at 10 uM. The class given is functional, HepG2.
`Nc1c(N2CCCCC2)ncnc1N1CCOCC1`: the INHIBITION was 10.5%. As to `Cc1cc(C)nc(NC(=O)C(C)Oc2ccc3c(c2)OCO3)n1` (stereo not drawn), the INHIBITION is reported as 48.5%.

Turning to `Cc1nc[nH]c1CN1CCC2(CC1)CC(Nc1ncccn1)CO2` (stereo not drawn), the INHIBITION is 27.6%. For `CN(CC(N)=O)Cc1ccc(F)cc1Cl` the value was -59.5%. With `COc1ccccc1CC(=O)N1CCC(NCc2ccccn2)CC1`, the INHIBITION came out at 46.3%.

As to `Cc1ccc(CNCC2Cn3nncc3CO2)o1` (stereo not drawn), the INHIBITION stood at 43.9%.

On to `O=S(=O)(c1cccnc1)N1CCN(Cc2nc(-c3cccs3)cs2)CC1`, for which the INHIBITION is reported as 57.1%. For `CCn1ccnc1CN1CCN(Cc2ccc(C)o2)[C@@H]2CS(=O)(=O)C[C@@H]21` the value was 16.7%.

In the case of `CC(=O)NCC(=O)N1CCn2cc(CN3CCN(C)CC3)nc2C1`, the INHIBITION is on record as 43.5%. Regarding `CN(CC(N)=O)C(=O)c1csc(Br)c1`, the INHIBITION is recorded as -5.1%. For the molecule `CCc1nccn1CC(=O)N1C[C@@H]2CC[C@H]1CN(S(=O)(=O)N(C)C)C2`, the INHIBITION amounted to 17%. In the case of `COc1ccccc1CN(C)c1nc2c(cnn2C)c(=O)[nH]1`, the INHIBITION was found to be 27.9%. Turning to `Cc1ncc(CN2CCC(c3ccnn3C)CC2)n1-c1ccccc1`, the INHIBITION is listed as 77.2%.

Regarding `Cc1ccccc1SCC(=O)NC1CCC(n2cnnc2)CC1` (stereo not drawn), the INHIBITION was found to be 34.1%. Turning to `COCCN1CCC(c2nc3cc(C)ccc3[nH]2)CC1`, the INHIBITION is recorded as 15.5%. For the molecule `Cc1cccc(CC2COCCN(Cc3nccn3C)C2)n1` (stereo not drawn), the INHIBITION is 26.3%. For `Cc1nnnn1-c1cc(NCc2cc(C#N)ccc2F)ccc1F`, the INHIBITION is on record as 32.3%.

Turning to `O=C1COC2(CCN(CC3CC3)CC2)CN1c1ccccc1`, the INHIBITION is reported as 36.8%. With `CC[C@@H](c1ccccc1)n1c(C2CC2)n[nH]c1=O`, the INHIBITION was 37.3%. For the molecule `Cc1ccc(NCc2ccc(C#N)cc2)cc1-n1cnnn1`, the INHIBITION is on record as 14.3%. `Cn1cc(C2CCCN2Cc2csc(-c3ccccc3)n2)cn1` (stereo not drawn): the INHIBITION is recorded as -38.2%. In the case of `COC(=O)c1ccc(N(C(=O)c2cc(Cl)ccn2)C(C)C)c(C)c1`, the INHIBITION is given as 19.4%.

As for `CNc1cc2c(nn1)CCN(C(=O)c1coc(Br)c1)C2`, the INHIBITION is on record as 3.73%. On to `CC1(C(N)=O)CN(CC2CCC2)CCO1` (stereo not drawn), for which the INHIBITION is reported as -1.75%. For `CCc1ccc2c(C3CN(CC4CCC4)C3)ncn2c1` the value was 27.5%; for `Cc1noc(NC(=O)c2ccc(OC(F)(F)F)cc2)n1`, 87.6%.

As for `Clc1ccccc1C1(c2ccnc(-c3ccncc3)n2)CCNCC1`, the INHIBITION amounted to 55.1%. Turning to `CCOC(C)c1noc(CN2CCNCC2)n1` (stereo not drawn), the INHIBITION is 31.2%. For `Cc1cc(NC2CCN(c3ccccc3)C2)n2ncnc2n1` (stereo not drawn) the value was 4.94%; for `Cc1noc(-c2ccc(N3CCCC(C(=O)O)C3)nc2)n1` (stereo not drawn), -19.2%; for `O[C@H]1[C@H](NCCSc2ccccn2)c2ccccc2C12CCNCC2`, 52.2%.

`CN1CC[C@H]2[C@H](C[C@@H](Cn3cncn3)N2c2nccs2)C1`: the INHIBITION was found to be 69.7%. For the molecule `CC(=O)Cn1ncc(N2CCOCC2)cc1=O`, the INHIBITION is recorded as -10.5%. Regarding `Cc1cccc(NC(=O)Cc2cnc3n(C)c(=O)[nH]c(=O)n23)c1`, the INHIBITION was 27.5%. For `O=C(c1ccccc1F)N1C[C@@H]2COC[C@]2(COCc2cccnc2)C1` the value was 10%; for `CCn1nc(C)c(CNC(=O)NCC(C)(O)c2ccccc2)c1C` (stereo not drawn), -6.12%; for `Cn1c(N)c2c(=O)n(C)c(-c3ccc(Cl)cc3Cl)cc2c(C#N)c1=O`, 66%. On to `CCn1ncc(CN2CCC(c3ncc(Cl)cc3S(C)(=O)=O)CC2)c1C`, for which the INHIBITION is listed as 20.57%. For `CN(C)Cc1cn(CC2CCCN(c3nccc4occc34)C2)nn1` (stereo not drawn) the value was 34.9%; for `Cc1cnc(N2CCC3(CC2)CC3CNC(=O)N(C)C)nc1` (stereo not drawn), 7.24%. `CCc1nccn1C1CCCN(C(=O)c2ccc(NC3CC3)nc2)C1` (stereo not drawn): the INHIBITION worked out at -40.0335%.

Take `CC(C)(C)c1nc(CNc2cc3c(cc2Cl)NC(=O)CO3)no1`: the INHIBITION is on record as 5.91%. Under `Cc1cccc(N2CC[C@H]3[C@H](CO[C@@H]3CN(C)Cc3ccco3)C2)n1` stands 65.3%; under `CNc1cc(C2CN(CC(=O)N(C)C)CCO2)nc(C)n1` (stereo not drawn), 14.7%. For `Fc1cccc(-c2nnn3c2COC(CNc2ncccn2)C3)c1` (stereo not drawn) the value was 54.4%; for `CCn1nc(CC(C)C)cc1C(=O)N1C[C@H](O)[C@@H](N2CCCCC2)C1`, 29.7%. In the case of `O=C(CSCCN1CCOCC1)N1CCc2ccccc2C1`, the INHIBITION is listed as 76%. `CCn1cc(CN(C)S(=O)(=O)c2ccc(C(C)C)cc2)cn1`: the INHIBITION is 26.7%.

Take `CNC(=O)C(C)(C)N(C)C(=O)c1cc(COc2ccccc2OC)[nH]n1`: the INHIBITION is -4.23%. For `CC(C)c1nnc2ccc(N3CCCC(C(=O)Nc4nccs4)C3)nn12` (stereo not drawn) the value was 29%. On to `CC(C)c1cc(NCC(O)CO)n2nccc2n1` (stereo not drawn), for which the INHIBITION is recorded as 36.8%. `O=C(O)C1(Oc2cccc(F)c2)CCN(C2CCOCC2)CC1`: the INHIBITION was -15.2%. In the case of `CCc1ccsc1C(=O)N1CCN(CC(C)O)CC1` (stereo not drawn), the INHIBITION is -27.8%.
